High-throughput results (PubChem)
AMA1-RON2 inh – disrupts binding of P. falciparum AMA1 to RON2; AlphaScreen AMA1-biotinylated RON2 peptide binding; Potency, µM (top dose mostly 58.2 µM), usual class: inhibitors; 360,000 compounds, 0.2% hits; note: nearly all actives have a fitted effect of over 45% in size
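AMA1 (3D7) with his tag at 25 nM final met compounds first, then biotinylated RON2 peptide at 25 nM; detection used donor plus acceptor beads, 10 µg/mL apiece, read by AlphaScreen after 30 min at room temperature.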
Pf growth 96h – P. falciparum growth inhibition at 96 hour, primary screen for plastid delayed-death inhibitors | P. falciparum luciferase reporter growth, 96 h | Potency, µM (highest dose often 28.7 µM), hits mostly inhibitors | 320,000 compounds, 6.9% hits | AID 504834
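Compounds incubated with erythrocytes infected by luciferase-expressing P. falciparum (2% hematocrit, 0.05% parasitemia final) for 96 hours, 37 C in 5% CO2. Growth inhibition scored as decreased luciferase luminescence.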
HCV inhibitor – blocks hepatitis C virus; Huh7.5.1 HCVcc-Cre infection, luciferase reporter, 44 h; Potency, µM (top dose mostly 41.8 µM), most hits filed as inhibitors; 340,000 compounds, 3.4% hits; AID 651820
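Whole-lifecycle infectious HCVcc-Cre system; cells 1,000/well, compound then virus (~0.5 moi) added 4 h after plating, 44 h culture. Luciferase read 15 sec following 15 min substrate incubation, room temp.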
Pf growth 48h – P. falciparum growth inhibition at 48 hours (one generation) | AID 504832 | P. falciparum luciferase growth in erythrocytes, 48 h | Potency, µM (titrated, usually from 28.7 µM), hits mostly inhibitors | 310,000 compounds, 5.9% hits
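Luminescence readout; reporter = integrated firefly luciferase in P. falciparum. RBC culture at 2% hematocrit, 0.1% parasitemia final, 37 C/5% CO2; decreased signal taken as growth inhibition.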
Hits are given with their value; . = inactive; ? = inconclusive; / = not tested or not shown; [ ] = another dose, or the depositor's remark. Hits are enriched below; roughly 11% of the tested compounds scored in any of these assays. Calls come from the whole dose curve; as a rule, active = well fitted curve in the direction sought with a large enough effect; inconclusive = small, poorly fitted or top-dose-only effect, or another doubt; inactive = no such curve, though single readings can be large; an effect the other way counts as inactive or inconclusive.

SMILES | AMA1-RON2 inh | Pf growth 96h | HCV inhibitor | Pf growth 48h
Cc1c(N(C)C)nc2ccccc2c1N | . | . | . | .
CC1NC2(C(=O)N(Cc3ccccc3)c3ccccc32)C2C(=O)N(c3ccccc3)C(=O)C12 (stereo not given) | . | 11.7µM | . | ?
COc1ccc(NC(=O)CSc2nccn2Cc2ccco2)cc1OC | . | . | . | .
CCOC(=O)C1(Cc2cccc(F)c2)CCN(C(=O)c2ccoc2C)CC1 | . | . | . | 10µM
COc1ccc(OCc2cc(C(=O)NC(C)c3nc(C)cs3)no2)c(Cl)c1 (stereo not given) | . | / | / | /
COCCN1C=C2C(=O)C(C)(OC(=O)CCC(=O)OC)C(=O)C(Br)=C2C=C1c1ccc(OC)cc1 (stereo not given) | . | / | . | /
CCOC(=O)C1(Cc2cccc(Cl)c2)CCCN(C(=O)c2cccnc2)C1 (stereo not given) | . | 4.7µM | . | .
Nc1nc(SCc2c(Cl)cccc2Cl)n[nH]1 | . | 1.3µM | . | /
CN(C)c1ccc(/C=C/c2c([N+](=O)[O-])c(=O)n(C)c(=O)n2C)cc1 | . | . | . | .
CCN1C=C(C(=O)c2ccccc2)C(=O)CC1 | . | / | . | /
CCOc1c(Br)cc(CNc2ccc3c(c2)OCCO3)cc1OC | ? | 0.828µM | ? | /
CCOC(=O)N1CCN(C(=O)c2cc(S(=O)(=O)N3CCCC3)cn2C)CC1 | . | . | . | .
O=C(CN1CCCCC1)Nc1cccc([N+](=O)[O-])c1 | . | . | . | .
O=C1NC(=Nc2ccccc2)c2c1cccc2[N+](=O)[O-] | . | . | . | ?
COc1ccc(C2C(C(N)=O)=C(C)Nc3nc(CCCO)nn32)cc1 (stereo not given) | . | . | . | .
Cn1cc(S(=O)(=O)N2CCOCC2)cc1C(=O)NCCc1ccccc1 | . | . | . | .
CCCCN(C)S(=O)(=O)c1ccc(C(=O)Nc2nnc(CSC)o2)cc1 | . | 13µM | ? | ?
O=C(CC1NCCc2ccccc21)Nc1ccc(Oc2ccccc2)cc1 (stereo not given) | . | ? | 11µM | .
CSc1nn(CCc2ccncc2)c(=S)s1 | . | . | . | ?
Nc1ccc2nc(-c3cccc(-c4nc5ccc(N)cc5[nH]4)c3)[nH]c2c1 | ? | . | . | 1.85µM
O=C(CSc1ccc(-c2ccccn2)nn1)NCc1ccc(Cl)cc1 | 14.1µM | . | . | ?
Oc1ccc(Cl)cc1CNc1cnc2ccccc2c1 | . | 2.6µM | ? | .
Cc1cc(Br)ccc1NC(=O)CN1CCN(c2ccccn2)CC1 | . | . | . | .
O=C(NCc1ccco1)c1ccc(Oc2ccccc2)cc1 | . | 7.4µM | ? | /
CCOc1cc(CNc2ccc3c(c2)OCCO3)cc(Br)c1OCC(N)=O | . | ? | . | ?
SMILES | AMA1-RON2 inh | Pf growth 96h | HCV inhibitor | Pf growth 48h
CC1(C)CC(=O)C(C=Nc2ccc(NC3=C(C#N)C(=O)CC(C)(C)C3)cc2)=C(O)C1 | . | . | . | .
Cc1ccc2nc(-c3ccccc3)cc(C(=O)N3CCN(S(=O)(=O)c4c(C)noc4C)CC3)c2c1 | ? | 10µM | ? | 12µM
CCCCCCCC[n+]1c(C)n(-c2ccccc2)c2ccc(NC(C)=O)cc21 | . | . | 14µM | ?
Cc1cc(C2=NNC(=NCCc3ccccc3)SC2)c(C)n1CC1CCCO1 (stereo not given) | . | ? | 11µM | ?
CCOc1ccc(C(F)(F)F)cc1NC(=O)COc1ccc(C(F)(F)F)cc1[N+](=O)[O-] | . | ? | ? | .
COc1ccc(CCNC(=O)c2ccc(CNc3nc(=S)[nH]c4ccccc34)cc2)cc1OC | . | . | 10µM | ?
O=C(Cn1ccc(NC(=O)OCc2ccccc2)nc1=O)NCCc1c[nH]c2ccccc12 | . | ? | 2.8µM | ?
O=C(NC1CC1)C1CCN(S(=O)(=O)c2ccc(Cl)c([N+](=O)[O-])c2)CC1 | . | ? | 13µM | ?
CCOC(=O)c1ccccc1NC(=S)N1CCC(C)CC1 | . | . | . | ?
O=C(NNC(=O)c1cc2cc(OC(F)(F)F)ccc2[nH]1)c1cccc(C(F)(F)F)c1 | . | . | . | .
Cc1cc(C)c(S(=O)(=O)N2CCN(c3ccc([N+](=O)[O-])c(NCc4ccco4)c3)CC2)c(C)c1 | . | 3.7µM | ? | ?
CCOc1cc(CNCCc2c[nH]c3ccccc23)cc(Cl)c1OCC(N)=O | . | 4.65µM | ? | ?
Cc1cc(=O)oc(C)c1C(=O)N1CCc2c([nH]c3ccccc23)C1C(C)C (stereo not given) | . | 12µM | . | /
CCS(=O)(=O)c1nc2ccccc2n1CC(=O)N1CCCCC1 | . | 10µM | . | .
CCOC(=O)c1[nH]c2c(c1C)C(=O)CC(c1ccc(OC)c(OC)c1)C2 (stereo not given) | . | . | ? | ?
COc1ccc2cc(CCNS(=O)(=O)c3ccc(NC(C)=O)cc3)c(=O)[nH]c2c1 | . | . | . | .
COc1ccc(OC(C)C(=O)N(C)Cc2nc(-c3cccc(C)c3)no2)cc1 (stereo not given) | . | . | ? | .
O=C(CCNS(=O)(=O)c1ccccc1Cl)N1CCN(c2ccccn2)CC1 | . | . | ? | .
CN(C)CCC=C1c2ccccc2CCc2ccccc21 | . | ? | ? | 15µM
COc1ccc(C(O)(CCC(C)C)C(CN2CCOCC2)c2ccccc2)cc1 (stereo not given) | . | . | ? | 1.65µM
Cc1ccc(OCC(=O)Nc2ccc(N3CCN(C(=O)c4ccco4)CC3)cc2)cc1 | . | 5.2µM | ? | ?
COc1ccc(C(=O)/C=C2\Sc3ccccc3N2C)cc1 | . | . | 10µM | .
CC(=O)N1CC(C(=O)Nc2ccc3c(c2)OCO3)Oc2ccccc21 (stereo not given) | . | / | . | /
CCOc1ccc(S(=O)(=O)c2cn(C)c3cc(OC)c(OC)cc3c2=O)cc1 | . | . | . | .
Cc1cccc(NC(=O)CCN2CCC(C(N)=O)CC2)c1 | . | 6.6µM | . | .
SMILES | AMA1-RON2 inh | Pf growth 96h | HCV inhibitor | Pf growth 48h
O=C(CNC(=O)c1ccc(Br)o1)OCC(=O)c1cccc([N+](=O)[O-])c1 | . | ? | . | .
COc1ccc(NC(=O)N2CCC(c3nc(-c4cccs4)no3)CC2)cc1 | . | 0.52µM | ? | .
COc1ccc(CSc2ccc(S(=O)(=O)N3CCCC3)cn2)cc1F | . | / | / | /
O=C(CCN1CCN(c2ccccc2)CC1)Nc1ccc2c(c1)OCO2 | . | . | . | ?
COc1ccc(NC(=O)c2sc3nc(N4CCOCC4)c4c(c3c2N)CCCC4)c(OC)c1 | . | . | . | .
CCCC[C@]12Cc3cc(OC)c(OC)cc3C(O1)c1c(cc(-c3ccccc3)oc1=O)O2 | / | 1.5µM | / | ?
COc1ccc(-c2ccc3c(c2)O[C@@H](CN(C)C(=O)c2ccccc2F)[C@@H](C)CN([C@@H](C)CO)S3(=O)=O)cc1 | . | / | / | /
CCOC(=O)N1CCC(N2Cc3cccc(C(=O)NCc4ccccc4OC)c3C2=O)CC1 | . | . | . | 13µM
COCC(=O)N(Cc1ccccc1)c1ccccn1 | . | ? | ? | .
CCN(CC)C(=O)c1cc([N+](=O)[O-])cc2c1-c1ccc([N+](=O)[O-])cc1C2=C(C#N)C#N | . | ? | . | 15µM
COc1ccc(/C=C(\C#N)C(=O)C(C)(C)n2cncn2)cc1 | . | 3.7µM | . | .
Cc1cccc(OC(=O)NCCOC(=O)N(O)c2ccc(Cl)cc2)c1 | . | 7.4µM | . | .
